Screens (PubChem)
CHO-K1 Ca antag = M1 antagonist counterscreen hit in parental CHO-K1 cells. inhibition, % at 3 µM. hit rate 0.6% among 360,000. ATP-induced calcium, Fluo-8 fluorescence;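 active = inhibition above a per-plate cutoff, the plate's mean sample inhibition plus 3 SD, cut at about 24% in these data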
M1 PAM = potentiates human M1 receptor response to acetylcholine. P11229. activation, % at 3 µM. CHO-K1 hM1, Fluo-8 calcium fluorescence, ACh EC20; 0% = ACh EC20, 100% = maximal ACh. hit rate 0.088% among 360,000. AID 588819; in the data active = activation above about 19%, passing the limit was not always enough
Target sequence (P11229 whole entry, looked up): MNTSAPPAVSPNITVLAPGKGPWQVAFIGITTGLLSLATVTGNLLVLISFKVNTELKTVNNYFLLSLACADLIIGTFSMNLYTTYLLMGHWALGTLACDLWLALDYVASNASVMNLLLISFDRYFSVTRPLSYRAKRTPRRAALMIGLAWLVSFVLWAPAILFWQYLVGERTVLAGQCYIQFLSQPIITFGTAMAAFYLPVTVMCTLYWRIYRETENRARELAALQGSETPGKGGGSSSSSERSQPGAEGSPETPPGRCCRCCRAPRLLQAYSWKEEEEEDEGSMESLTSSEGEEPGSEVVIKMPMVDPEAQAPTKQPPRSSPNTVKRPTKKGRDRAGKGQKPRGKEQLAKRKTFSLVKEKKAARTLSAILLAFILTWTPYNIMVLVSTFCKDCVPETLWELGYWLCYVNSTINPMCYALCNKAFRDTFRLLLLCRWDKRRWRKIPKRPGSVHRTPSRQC
M1 antag = human CHRM1 antagonism; P11229; CHO-K1 hM1, Fluo-8 calcium fluorescence, ACh EC80 antagonist; inhibition, % at 3 µM; hit rate 1.3% among 360,000; AID 588852;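 active = percent inhibition above its own plate's cutoff, namely the mean of that plate's compound wells plus 3 SD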;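 note: peak over basal fluorescence ratio during 140 s after agonist addition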
M1 PAM parental = nonselective activator or artifact in parental CHO-K1 calcium assay; ATP EC20, Fluo-8 calcium fluorescence; 0% at ATP EC20, 100% at ATP max; activation, % at 3 µM; hit rate 0.02% among 360,000; AID 602247;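 active = activation above the run cutoff, the mean activation of all test compounds plus 3 SD, cut at about 40% in these data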;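 note: peak over basal fluorescence ratio in a 140 s read after ATP addition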
CHRM1 agonist = human M1 muscarinic receptor agonism | hit rate 0.33% among 360,000 | activation, % at 3 µM | CHO-K1 hM1, Fluo-8 calcium fluorescence, agonist mode; 0% DMSO, 100% acetylcholine EC100 | P11229;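 active = activation above the run's mean compound activation plus 3 SD, cut at about 16% in these data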;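 note: peak over basal fluorescence ratio within a 140 s kinetic read after compound addition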
M1 ag parental = counter-screen for M1 agonists: effect in parental CHO-K1 cells | hit rate 0.48% among 360,000 | AID 602248 | Fluo-8 calcium fluorescence; scaled to maximal ATP response, vehicle zero | activation, % at 3 µM; in the data active = activation above about 15%;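 note: untransfected CHO-K1 host cells lacking M1 receptor as counterscreen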
Numbers stand for hits; 0 = inactive; - = no result given. Hits are enriched below; roughly 2.3% of the tested compounds scored in any of these assays.

SMILES	CHO-K1 Ca antag	M1 PAM	M1 antag	M1 PAM parental	CHRM1 agonist	M1 ag parental
COc1ccc(/C=C/CN2CCC(Oc3ccc(C(=O)N4CCCCC4)cc3)CC2)cc1	0	0	44	0	0	0
CCCC1(C(=O)OCC)NC(c2ccco2)C2C(=O)N(C)C(=O)C21 (stereo not drawn)	0	0	0	0	0	0
CN1CCN(CC#CCn2c3ccccc3c3ccccc32)CC1	0	0	36	0	0	0
CC1=CC(C)C2(CO)COC(c3cccnc3)C1C2C (stereo not drawn)	27.6	0	0	0	0	0
Cc1ccc(C2=CC(=O)CC(C)(C)C2)cc1	0	0	0	0	0	0
O=C(O)CCn1c(SCCOc2ccccc2)nc2ccccc21	0	0	0	0	0	0
CCCn1cc(SCC(=O)Nc2cc(C)on2)c2ccccc21	0	0	0	0	0	0
Cc1ccc(Nc2nc(NCc3cccs3)nc3ccsc23)c(C)c1	0	0	0	0	0	0
Cc1cc(C)c(OCC(=O)NCC2COc3ccccc3O2)c(C)c1 (stereo not drawn)	0	0	0	0	0	0
C=C1CC(COc2ccc3c(C)c(Cl)c(=O)oc3c2)(c2ccccc2)OC1=O (stereo not drawn)	0	0	0	0	0	0
Cc1ccc(C(=O)NCC(C)(C)O)cc1	26.3	0	0	0	0	0
COc1cc(C(C)=O)ccc1OCC(=O)Nc1ccc(C)c(S(=O)(=O)N2CCCCCC2)c1	0	0	37	0	0	16
Fc1ccc(Nc2ncnc3sccc23)cc1	0	0	0	0	0	0
Cn1ccnc1C1CCCCN1Cc1nc(-c2ccc(Cl)cc2)no1 (stereo not drawn)	0	0	32.0	0	0	0
C[N+]1(CCCCCCC(=O)/C=N/O)CCCCCC1	0	0	0	0	0	0
COc1ccccc1CC(=O)N1CCN(S(=O)(=O)c2ccccc2)CC1	0	0	0	0	0	0
CCn1c(=O)c(C(=O)NNC(=O)c2ccccc2Br)c(O)c2ccccc21	0	0	0	0	0	17
Cc1cc(C)cc(N(CC(=O)N2CCCCCC2)S(C)(=O)=O)c1	0	0	0	0	0	0
CCCCCCCC[n+]1cccc(C(=O)N(CC)CC)c1	0	0	0	0	0	0
CCCC(=O)N(c1ccc(C(=O)O)cc1)c1nc(-c2ccccc2)c(C)s1	0	0	0	0	0	0
O=C(N/N=C/c1cccnc1)/C(=C\c1cccs1)NC(=O)c1ccccc1	0	0	0	0	0	19
COc1cc2c(cc1OC)CN(CC(=O)Nc1ccc(F)cc1)C(C(=O)O)C2 (stereo not drawn)	0	0	0	0	0	0
CCc1nc2ccc(C(=O)Nc3cccc(NS(C)(=O)=O)c3)cn2c1N(C)CCCc1ccccc1	0	0	41	0	0	0
COc1ccc([C@H]2CC(=O)C=C(c3cccc4c3Oc3ccccc3S4)C2)cc1	0	0	0	0	0	0
COc1cc(S(=O)(=O)N2CCN(Cc3ccccc3)CC2)ccc1Br	48	0	0	0	0	0
SMILES	CHO-K1 Ca antag	M1 PAM	M1 antag	M1 PAM parental	CHRM1 agonist	M1 ag parental
COC(=O)c1ccc(C(=O)OC)c(NC(=O)COC(=O)C23CC4CC(CC(O)(C4)C2)C3)c1	33	0	0	0	0	0
COc1ccc(S(=O)(=O)N2CCCCC2)cc1	27	0	0	0	0	0
O=C(Cc1csc(NC(=O)Nc2cccc(Cl)c2)n1)NC1CCCC1	0	0	0	0	0	15.8
O=C(CN1CCN(c2ccc([N+](=O)[O-])cc2)CC1)c1ccccc1	0	0	40	0	0	0
Cc1ccc(C(=O)NN2C(=O)CSC2=S)cc1	0	0	0	0	0	0
O=C(CSc1n[nH]c(=O)n1C1CC1)Nc1cc(Cl)ccc1Oc1ccccc1	25	0	46	0	0	0
COCCNc1nc(NCc2cccs2)nc2ccsc12	64.1	0	90.9	0	93.3	85.0
CCOC1=C2CN(S(=O)(=O)c3ccc(C)cc3)[C@@H](c3cccs3)C[C@H]2[C@H]2C(=O)N(c3ccccc3)C(=O)[C@H]2C1	27	0	0	0	0	0
Cc1[nH]n2c(=O)c(C#N)c(-c3ccccc3)nc2c1-c1ccccc1	28.5	0	0	0	0	0
O=S(=O)(c1ccc(Cl)cc1)N1CCN(C2CCN(Cc3ccccc3)CC2)CC1	0	0	37	0	0	0
COc1ccc(NS(=O)(=O)c2cccc(NC(=O)c3ccc(Cl)nc3)c2)cc1	43	0	0	0	0	0
Oc1ccc(C[C@@H]2CNCCN2CCc2cc(C(F)(F)F)cc(C(F)(F)F)c2)cc1	0	25.2	0	0	0	0
CC1NC(=O)c2ccccc2-n2c1nc1ccc(F)cc1c2=O (stereo not drawn)	0	0	0	0	0	0
O=C(CNC(=S)NC(=O)c1ccc(Cl)cc1)c1ccccc1	0	32	0	0	0	0
COc1cccc(C(=O)C[n+]2ccccc2/C=N/O)c1	0	0	26.9	0	0	0
Cc1cccc[n+]1CC(=O)c1ccc(Cl)cc1	0	0	0	0	0	0
COc1ccc(-c2n[nH]c(C)c2-c2ccc(Cl)cc2)c(O)c1OC	27	0	35	0	0	0
O=C(CC1C[C@H](C(=O)N2CCOCC2)[C@@]2(CCC3CCCC3)c3[nH]c4ccccc4c3CCN2C1=O)NCc1cccc(C(F)(F)F)c1 (stereo partly drawn)	0	0	0	0	0	0
COc1cc(NC(=O)Cn2cnc(C(=O)Nc3ccc(C)c(C)c3)n2)cc(OC)c1OC	0	0	0	0	0	0
COC(=O)[C@H](C)N(Cc1ccc(Cl)c(Cl)c1)S(=O)(=O)CCNC1CCCC1	0	0	0	0	0	0
CCOC(=O)C1=C(C)NC2=C(C(=O)CCC2)C1c1ccc(N(C)C)cc1 (stereo not drawn)	0	0	45	0	0	0
Cc1cccc(CS(=O)(=O)Cc2ccc(C(=O)NCc3ccccc3)o2)c1	0	0	0	0	0	0
O=C(Nc1ccc2nc(SCc3ccc(Cl)cc3)sc2c1)c1ccccc1C(=O)N1CCOCC1	0	0	29	0	0	0
CC(=O)NCCNc1nc(NCc2cccs2)nc2ccsc12	0	0	0	0	0	0
COc1cc2c(cc1OC)[C@@H](NC(=O)COc1ccccc1)[C@H](OCc1ccccc1)C2	0	0	0	0	0	0
SMILES	CHO-K1 Ca antag	M1 PAM	M1 antag	M1 PAM parental	CHRM1 agonist	M1 ag parental
CCN1CCN(CC2CC3C=CC2C3)CC1 (stereo not drawn)	0	0	0	0	0	0
CN1C(=O)C(C)(C)c2cc(S(=O)(=O)NCC3CCC(C(=O)NCc4ccccc4)CC3)ccc21 (stereo not drawn)	0	0	0	0	0	0
CC(C)NC(=O)CN1CCN(Cc2nc(C(c3ccccc3)c3ccccc3)no2)CC1	0	0	52	0	0	0
CSC1=NSC2=NC(=O)/C(=C\c3coc4ccccc4c3=O)C(=N)N12	0	0	35.4	0	44.6	19.8
O=C(CN1CCN(c2ccccc2O)CC1)NC(=O)NCc1ccco1	0	0	0	0	0	0
Clc1ccc(C2=CSC3=NCCN23)cc1Cl	0	0	17.1	0	0	0
